# Laboratory results reported in PMC7862700, “An all-to-all approach to the identification of sequence-specific readers for epigenetic DNA modifications on cytosine”.
# How the values were obtained:
# Test in all cases: DAPPL (digital affinity profiling via proximity ligation, sequencing); 10 mM Tris-HCl pH 7.5, 50 mM NaCl, 1 mM DTT, 4% glycerol, room temperature, 30 min; GST-TFs on glutathione beads, 16-mer random dsDNA library, 0.1% formaldehyde crosslink after washing; high values mean tight binding
# FLI1 = target: T1, FLI1 (Homo sapiens, UniProt Q01543 1-452); conditions: protein: recombinant; tags: N-terminal GST; dsDNA, one strand shown
# T1 sequence: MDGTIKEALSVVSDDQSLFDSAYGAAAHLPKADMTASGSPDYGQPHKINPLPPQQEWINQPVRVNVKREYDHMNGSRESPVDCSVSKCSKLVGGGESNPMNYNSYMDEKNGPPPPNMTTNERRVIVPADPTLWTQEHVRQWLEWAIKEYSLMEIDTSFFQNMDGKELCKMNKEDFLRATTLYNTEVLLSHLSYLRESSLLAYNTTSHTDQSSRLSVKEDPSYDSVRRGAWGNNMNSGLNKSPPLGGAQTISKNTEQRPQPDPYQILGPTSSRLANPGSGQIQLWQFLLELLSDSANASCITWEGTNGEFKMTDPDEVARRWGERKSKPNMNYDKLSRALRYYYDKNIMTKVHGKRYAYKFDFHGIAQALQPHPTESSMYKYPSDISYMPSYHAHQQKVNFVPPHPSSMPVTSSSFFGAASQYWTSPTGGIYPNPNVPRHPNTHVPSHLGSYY
# How it was run: (§1)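 Human transcription factors fused to GST were expressed in yeast, captured on glutathione beads, given DNA barcodes and pooled with a GST-only negative control. Pools were incubated with 200 nmole of a 16-mer random double-stranded DNA library in Tris/NaCl/DTT/glycerol buffer at room temperature for 30 min. They were then washed, crosslinked with 0.1% formaldehyde, proximity-ligated (BsaI/T4 ligase, 1 h, 37 °C), PCR-amplified and sequenced on an Illumina NextSeq500. Binding signal is each 6-mer's read frequency for a factor divided by its frequency for the GST control.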
# ELK1 = target: T2, ELK1 (Homo sapiens, UniProt P19419 1-428); conditions: protein: recombinant; tags: N-terminal GST; dsDNA, one strand shown
# T2 sequence: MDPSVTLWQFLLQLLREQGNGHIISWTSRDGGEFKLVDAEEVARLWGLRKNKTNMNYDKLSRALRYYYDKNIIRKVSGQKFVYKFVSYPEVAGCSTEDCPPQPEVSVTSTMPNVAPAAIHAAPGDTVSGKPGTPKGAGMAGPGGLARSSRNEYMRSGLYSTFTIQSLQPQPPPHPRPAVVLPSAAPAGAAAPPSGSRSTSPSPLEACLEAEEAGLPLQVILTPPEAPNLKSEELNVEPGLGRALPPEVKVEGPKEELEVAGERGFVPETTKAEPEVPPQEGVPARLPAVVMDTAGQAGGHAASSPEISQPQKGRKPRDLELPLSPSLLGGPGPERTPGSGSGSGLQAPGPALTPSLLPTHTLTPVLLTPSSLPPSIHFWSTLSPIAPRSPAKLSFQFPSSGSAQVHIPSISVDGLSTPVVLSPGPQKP
# How it was run: as §1
# GABPA = target: T3, GABPA (Homo sapiens, UniProt Q06546 1-454); conditions: protein: recombinant; tags: N-terminal GST; dsDNA, one strand shown
# T3 sequence: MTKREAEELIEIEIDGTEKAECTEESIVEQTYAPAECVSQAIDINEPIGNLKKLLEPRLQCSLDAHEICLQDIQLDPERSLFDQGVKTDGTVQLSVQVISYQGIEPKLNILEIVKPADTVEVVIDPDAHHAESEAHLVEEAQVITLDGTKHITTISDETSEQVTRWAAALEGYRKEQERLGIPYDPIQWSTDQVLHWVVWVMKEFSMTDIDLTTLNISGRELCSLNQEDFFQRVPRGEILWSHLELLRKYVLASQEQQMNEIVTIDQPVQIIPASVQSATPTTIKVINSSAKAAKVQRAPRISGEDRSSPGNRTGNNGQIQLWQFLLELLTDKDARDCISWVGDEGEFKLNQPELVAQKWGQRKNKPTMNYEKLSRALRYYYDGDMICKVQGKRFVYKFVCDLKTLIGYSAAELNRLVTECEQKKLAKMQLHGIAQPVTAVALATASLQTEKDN
# How it was run: as §1
# ERG = target: T4, ERG (Homo sapiens, UniProt P11308 1-479); conditions: protein: recombinant; tags: N-terminal GST; dsDNA, one strand shown
# T4 sequence: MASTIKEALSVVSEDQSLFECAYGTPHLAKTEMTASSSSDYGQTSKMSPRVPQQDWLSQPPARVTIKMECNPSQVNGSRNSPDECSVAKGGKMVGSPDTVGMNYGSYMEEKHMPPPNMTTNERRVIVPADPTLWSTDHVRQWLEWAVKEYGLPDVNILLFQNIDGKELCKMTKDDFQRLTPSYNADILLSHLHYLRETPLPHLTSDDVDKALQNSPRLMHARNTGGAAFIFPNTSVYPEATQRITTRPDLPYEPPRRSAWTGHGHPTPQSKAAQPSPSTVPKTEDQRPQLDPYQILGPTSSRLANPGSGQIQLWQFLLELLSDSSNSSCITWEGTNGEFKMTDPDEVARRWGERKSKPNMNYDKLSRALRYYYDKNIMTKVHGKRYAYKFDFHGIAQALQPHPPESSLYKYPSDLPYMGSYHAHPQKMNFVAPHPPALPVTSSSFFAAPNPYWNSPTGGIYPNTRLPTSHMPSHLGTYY
# How it was run: as §1
# ELF1 = ELF1 (Homo sapiens, UniProt P32519 1-619); conditions: protein: recombinant; tags: N-terminal GST; dsDNA, one strand shown
# Sequence of ELF1 (P32519 whole entry): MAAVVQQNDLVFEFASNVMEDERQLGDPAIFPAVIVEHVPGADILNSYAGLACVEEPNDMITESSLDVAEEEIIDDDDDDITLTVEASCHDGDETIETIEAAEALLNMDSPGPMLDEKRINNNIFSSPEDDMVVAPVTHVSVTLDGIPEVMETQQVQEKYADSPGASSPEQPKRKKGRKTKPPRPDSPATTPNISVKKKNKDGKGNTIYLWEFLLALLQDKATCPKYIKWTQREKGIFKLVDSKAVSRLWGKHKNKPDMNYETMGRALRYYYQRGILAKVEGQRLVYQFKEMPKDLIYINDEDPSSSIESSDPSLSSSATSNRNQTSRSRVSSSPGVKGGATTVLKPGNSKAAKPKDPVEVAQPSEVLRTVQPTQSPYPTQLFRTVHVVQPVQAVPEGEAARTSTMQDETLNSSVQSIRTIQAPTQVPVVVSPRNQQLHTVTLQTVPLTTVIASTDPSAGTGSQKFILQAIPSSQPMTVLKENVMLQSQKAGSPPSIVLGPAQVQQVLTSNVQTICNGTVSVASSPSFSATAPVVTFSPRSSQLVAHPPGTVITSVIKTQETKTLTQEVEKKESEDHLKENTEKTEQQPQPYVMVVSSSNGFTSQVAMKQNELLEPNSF
# How it was run: as §1
# EHF = target: T5, EHF (Homo sapiens, UniProt Q9NZC4 1-300); conditions: protein: recombinant; tags: N-terminal GST; dsDNA, one strand shown
# T5 sequence: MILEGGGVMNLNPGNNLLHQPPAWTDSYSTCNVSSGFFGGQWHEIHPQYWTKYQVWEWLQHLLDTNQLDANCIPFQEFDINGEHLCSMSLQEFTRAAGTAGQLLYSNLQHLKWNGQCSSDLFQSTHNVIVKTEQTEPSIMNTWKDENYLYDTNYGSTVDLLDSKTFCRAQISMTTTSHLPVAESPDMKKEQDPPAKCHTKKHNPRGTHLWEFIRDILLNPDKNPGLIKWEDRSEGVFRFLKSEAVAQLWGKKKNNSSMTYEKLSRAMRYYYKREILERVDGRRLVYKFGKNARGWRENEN
# How it was run: as §1
# SPI1 = SPI1 (Homo sapiens, UniProt P17947 1-270); conditions: protein: recombinant; tags: N-terminal GST; dsDNA, one strand shown
# How it was run: as §1
# SPIB = SPIB (Homo sapiens, UniProt Q01892 1-262); conditions: protein: recombinant; tags: N-terminal GST; dsDNA, one strand shown
# Sequence of SPIB (Q01892 whole entry): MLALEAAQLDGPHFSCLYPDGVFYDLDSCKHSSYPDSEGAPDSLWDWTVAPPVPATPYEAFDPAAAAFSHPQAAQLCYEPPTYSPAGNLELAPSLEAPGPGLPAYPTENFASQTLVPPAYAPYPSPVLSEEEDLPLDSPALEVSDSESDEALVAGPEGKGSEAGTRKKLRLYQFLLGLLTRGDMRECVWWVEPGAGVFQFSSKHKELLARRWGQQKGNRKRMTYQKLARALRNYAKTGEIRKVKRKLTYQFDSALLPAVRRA
# How it was run: as §1
# ELK3 = target: T6, ELK3 (Homo sapiens, UniProt P41970 1-407); conditions: protein: recombinant; tags: N-terminal GST; dsDNA, one strand shown
# T6 sequence: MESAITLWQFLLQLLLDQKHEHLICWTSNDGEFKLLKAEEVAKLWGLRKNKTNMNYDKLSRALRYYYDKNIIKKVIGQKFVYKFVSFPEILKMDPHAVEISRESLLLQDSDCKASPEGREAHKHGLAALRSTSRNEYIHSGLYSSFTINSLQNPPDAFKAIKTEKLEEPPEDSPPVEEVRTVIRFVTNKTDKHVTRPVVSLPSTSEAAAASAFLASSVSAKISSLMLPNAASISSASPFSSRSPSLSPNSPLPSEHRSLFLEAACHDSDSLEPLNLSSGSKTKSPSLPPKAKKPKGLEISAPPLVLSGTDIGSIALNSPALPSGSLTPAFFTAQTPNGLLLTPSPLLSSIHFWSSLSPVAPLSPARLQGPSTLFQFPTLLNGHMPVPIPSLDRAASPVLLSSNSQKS
# How it was run: as §1
# FEV = target: T7, FEV (Homo sapiens, UniProt Q99581 1-238); conditions: protein: recombinant; tags: N-terminal GST; dsDNA, one strand shown
# T7 sequence: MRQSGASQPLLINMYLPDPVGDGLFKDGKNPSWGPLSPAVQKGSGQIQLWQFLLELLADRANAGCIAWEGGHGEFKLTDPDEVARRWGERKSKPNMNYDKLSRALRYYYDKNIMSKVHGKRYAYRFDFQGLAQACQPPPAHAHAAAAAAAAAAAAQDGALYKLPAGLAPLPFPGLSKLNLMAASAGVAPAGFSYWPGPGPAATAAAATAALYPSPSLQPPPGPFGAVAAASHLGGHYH
# How it was run: as §1
# ETV5 = ETV5 (Homo sapiens, UniProt P41161 1-510); conditions: protein: recombinant; tags: N-terminal GST; dsDNA, one strand shown
# Sequence of ETV5 (P41161 whole entry): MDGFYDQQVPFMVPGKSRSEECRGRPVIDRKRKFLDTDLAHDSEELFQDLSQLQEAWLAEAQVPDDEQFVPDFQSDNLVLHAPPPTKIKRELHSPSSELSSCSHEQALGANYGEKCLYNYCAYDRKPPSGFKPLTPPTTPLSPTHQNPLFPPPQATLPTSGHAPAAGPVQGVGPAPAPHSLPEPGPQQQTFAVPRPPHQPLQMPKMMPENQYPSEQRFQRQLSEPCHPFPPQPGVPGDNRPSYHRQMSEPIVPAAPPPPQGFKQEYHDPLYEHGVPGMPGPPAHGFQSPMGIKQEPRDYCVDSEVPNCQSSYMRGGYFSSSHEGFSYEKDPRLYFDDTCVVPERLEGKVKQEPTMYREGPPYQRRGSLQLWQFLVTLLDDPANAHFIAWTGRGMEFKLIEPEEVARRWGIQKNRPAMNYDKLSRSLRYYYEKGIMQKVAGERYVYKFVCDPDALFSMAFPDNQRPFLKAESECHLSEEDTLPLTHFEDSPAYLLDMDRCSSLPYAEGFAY
# How it was run: as §1
# HSF1 = HSF1 (Homo sapiens, UniProt Q00613 1-529); conditions: protein: recombinant; tags: N-terminal GST; chain copies: 3; dsDNA, one strand shown
# Sequence of HSF1 (Q00613 whole entry): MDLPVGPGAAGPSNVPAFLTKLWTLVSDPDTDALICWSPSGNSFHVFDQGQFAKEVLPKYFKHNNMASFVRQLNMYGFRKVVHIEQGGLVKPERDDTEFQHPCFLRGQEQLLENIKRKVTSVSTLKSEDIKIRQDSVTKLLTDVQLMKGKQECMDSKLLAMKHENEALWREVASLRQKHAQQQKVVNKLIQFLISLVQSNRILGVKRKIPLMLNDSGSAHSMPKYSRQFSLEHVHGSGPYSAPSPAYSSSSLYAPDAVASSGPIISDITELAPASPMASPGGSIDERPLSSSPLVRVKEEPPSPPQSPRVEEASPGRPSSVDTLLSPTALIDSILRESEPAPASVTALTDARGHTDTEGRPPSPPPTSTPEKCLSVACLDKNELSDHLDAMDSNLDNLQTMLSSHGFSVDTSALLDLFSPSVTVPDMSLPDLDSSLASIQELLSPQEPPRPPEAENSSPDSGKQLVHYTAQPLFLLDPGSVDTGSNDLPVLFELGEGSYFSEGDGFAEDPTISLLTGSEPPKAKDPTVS
# How it was run: as §1
# SPIC = target: T8, SPIC (Homo sapiens, UniProt Q8N5J4 1-248); conditions: protein: recombinant; tags: N-terminal GST; dsDNA, one strand shown
# T8 sequence: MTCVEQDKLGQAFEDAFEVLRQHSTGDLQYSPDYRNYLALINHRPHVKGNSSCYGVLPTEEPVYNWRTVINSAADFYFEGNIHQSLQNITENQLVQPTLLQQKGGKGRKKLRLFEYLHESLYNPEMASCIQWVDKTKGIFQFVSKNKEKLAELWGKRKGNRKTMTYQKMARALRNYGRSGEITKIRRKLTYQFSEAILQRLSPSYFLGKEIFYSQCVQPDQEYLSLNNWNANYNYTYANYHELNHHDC
# How it was run: as §1
# ELF4 = ELF4 (Homo sapiens, UniProt Q99607 1-663); conditions: protein: recombinant; tags: N-terminal GST; dsDNA, one strand shown
# Sequence of ELF4 (Q99607 whole entry): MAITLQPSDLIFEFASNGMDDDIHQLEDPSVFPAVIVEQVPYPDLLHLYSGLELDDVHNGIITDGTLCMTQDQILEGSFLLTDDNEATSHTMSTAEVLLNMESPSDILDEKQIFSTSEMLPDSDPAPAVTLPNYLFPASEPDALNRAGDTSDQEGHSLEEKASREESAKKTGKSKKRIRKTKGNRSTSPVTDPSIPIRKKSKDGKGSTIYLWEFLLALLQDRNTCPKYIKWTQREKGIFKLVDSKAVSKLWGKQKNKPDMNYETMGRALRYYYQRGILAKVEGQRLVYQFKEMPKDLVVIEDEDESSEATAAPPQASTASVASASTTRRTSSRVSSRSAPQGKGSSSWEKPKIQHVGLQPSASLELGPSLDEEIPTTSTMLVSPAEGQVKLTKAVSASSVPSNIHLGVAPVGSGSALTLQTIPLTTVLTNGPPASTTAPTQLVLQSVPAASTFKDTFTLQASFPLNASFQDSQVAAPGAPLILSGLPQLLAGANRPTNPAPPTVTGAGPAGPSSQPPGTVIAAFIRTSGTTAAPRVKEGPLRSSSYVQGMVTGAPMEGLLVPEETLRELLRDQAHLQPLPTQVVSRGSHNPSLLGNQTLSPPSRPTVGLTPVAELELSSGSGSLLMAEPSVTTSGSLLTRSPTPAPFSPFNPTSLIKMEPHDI
# How it was run: as §1
# ELK4 = target: T9, ELK4 (Homo sapiens, UniProt P28324-2 1-405); conditions: protein: recombinant; tags: N-terminal GST; dsDNA, one strand shown
# T9 sequence: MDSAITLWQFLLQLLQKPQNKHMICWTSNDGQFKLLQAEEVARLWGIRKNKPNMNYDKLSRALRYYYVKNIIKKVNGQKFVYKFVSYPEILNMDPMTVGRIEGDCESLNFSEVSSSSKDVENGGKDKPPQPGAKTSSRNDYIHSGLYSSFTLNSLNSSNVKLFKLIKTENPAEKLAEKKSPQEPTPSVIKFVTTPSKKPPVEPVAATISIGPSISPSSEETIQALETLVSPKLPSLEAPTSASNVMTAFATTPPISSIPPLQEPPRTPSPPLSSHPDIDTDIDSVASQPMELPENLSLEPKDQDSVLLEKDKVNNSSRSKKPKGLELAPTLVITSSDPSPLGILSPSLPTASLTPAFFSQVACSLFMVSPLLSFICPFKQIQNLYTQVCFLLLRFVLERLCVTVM
# How it was run: as §1
# ETV2 = target: T10, ETV2 (Homo sapiens, UniProt O00321 1-342); conditions: protein: recombinant; tags: N-terminal GST; dsDNA, one strand shown
# T10 sequence: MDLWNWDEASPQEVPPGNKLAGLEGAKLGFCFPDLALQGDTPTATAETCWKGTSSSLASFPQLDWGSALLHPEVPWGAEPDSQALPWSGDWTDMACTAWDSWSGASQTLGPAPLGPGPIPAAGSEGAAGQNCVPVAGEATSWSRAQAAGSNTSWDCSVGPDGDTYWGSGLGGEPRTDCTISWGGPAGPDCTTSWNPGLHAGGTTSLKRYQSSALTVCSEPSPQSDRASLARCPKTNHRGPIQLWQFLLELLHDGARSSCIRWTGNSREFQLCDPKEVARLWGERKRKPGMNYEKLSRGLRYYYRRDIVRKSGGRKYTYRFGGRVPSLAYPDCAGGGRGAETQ
# How it was run: as §1
# ELF3 = target: T11, ELF3 (Homo sapiens, UniProt P78545 1-371); conditions: protein: recombinant; tags: N-terminal GST; dsDNA, one strand shown
# T11 sequence: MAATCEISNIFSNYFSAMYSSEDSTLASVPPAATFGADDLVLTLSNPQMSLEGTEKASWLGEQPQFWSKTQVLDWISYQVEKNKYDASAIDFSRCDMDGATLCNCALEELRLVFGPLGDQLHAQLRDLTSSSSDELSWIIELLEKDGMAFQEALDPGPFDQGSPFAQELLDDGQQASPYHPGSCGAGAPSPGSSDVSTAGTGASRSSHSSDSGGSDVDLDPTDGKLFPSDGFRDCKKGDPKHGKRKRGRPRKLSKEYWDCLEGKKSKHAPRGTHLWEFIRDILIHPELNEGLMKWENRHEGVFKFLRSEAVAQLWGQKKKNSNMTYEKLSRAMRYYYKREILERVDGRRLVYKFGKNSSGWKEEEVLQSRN
# How it was run: as §1
# CRX = CRX (Homo sapiens, UniProt O43186 1-299); conditions: protein: recombinant; tags: N-terminal GST; dsDNA, one strand shown
# Sequence of CRX (O43186 whole entry): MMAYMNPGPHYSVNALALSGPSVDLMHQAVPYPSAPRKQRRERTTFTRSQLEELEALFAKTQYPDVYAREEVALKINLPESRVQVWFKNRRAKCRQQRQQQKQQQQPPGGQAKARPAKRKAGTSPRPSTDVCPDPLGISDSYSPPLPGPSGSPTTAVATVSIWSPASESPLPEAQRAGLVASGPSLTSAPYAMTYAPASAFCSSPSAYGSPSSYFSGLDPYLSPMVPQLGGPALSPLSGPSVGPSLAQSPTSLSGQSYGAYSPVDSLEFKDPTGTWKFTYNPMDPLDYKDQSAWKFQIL
# How it was run: as §1
# ETV1 = ETV1 (Homo sapiens, UniProt P50549 1-477); conditions: protein: recombinant; tags: N-terminal GST; dsDNA, one strand shown
# Sequence of ETV1 (P50549 whole entry): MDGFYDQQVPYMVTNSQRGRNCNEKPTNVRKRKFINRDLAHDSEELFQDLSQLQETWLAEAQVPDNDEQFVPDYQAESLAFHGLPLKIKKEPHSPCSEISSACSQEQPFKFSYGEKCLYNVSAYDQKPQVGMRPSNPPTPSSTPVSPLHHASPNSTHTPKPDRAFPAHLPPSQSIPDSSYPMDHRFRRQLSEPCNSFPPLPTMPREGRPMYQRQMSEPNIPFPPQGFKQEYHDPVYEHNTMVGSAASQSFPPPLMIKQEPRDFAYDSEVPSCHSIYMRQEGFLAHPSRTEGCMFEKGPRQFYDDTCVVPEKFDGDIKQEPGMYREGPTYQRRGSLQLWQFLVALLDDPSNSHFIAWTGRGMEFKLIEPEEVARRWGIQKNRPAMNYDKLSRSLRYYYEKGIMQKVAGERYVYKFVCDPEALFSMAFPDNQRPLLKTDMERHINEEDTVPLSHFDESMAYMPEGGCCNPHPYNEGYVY
# How it was run: as §1
sequence,measurement,setting,value
ATTACA,binding signal,FLI1,"1.14 fold enrichment (6-mer frequency, TF over GST control)"
same,binding signal,ELK1,"1.13 fold enrichment (6-mer frequency, TF over GST control)"
same,binding signal,GABPA,"1.06 fold enrichment (6-mer frequency, TF over GST control)"
same,binding signal,ERG,"1.12 fold enrichment (6-mer frequency, TF over GST control)"
same,binding signal,ELF1,"1.1 fold enrichment (6-mer frequency, TF over GST control)"
same,binding signal,EHF,"1.12 fold enrichment (6-mer frequency, TF over GST control)"
same,binding signal,SPI1,"1.08 fold enrichment (6-mer frequency, TF over GST control)"
same,binding signal,SPIB,"1.15 fold enrichment (6-mer frequency, TF over GST control)"
same,binding signal,ELK3,"1.11 fold enrichment (6-mer frequency, TF over GST control)"
same,binding signal,FEV,"1.06 fold enrichment (6-mer frequency, TF over GST control)"
same,binding signal,ETV5,"1.07 fold enrichment (6-mer frequency, TF over GST control)"
same,binding signal,HSF1,"1.4 fold enrichment (6-mer frequency, TF over GST control)"
same,binding signal,SPIC,"1.15 fold enrichment (6-mer frequency, TF over GST control)"
same,binding signal,ELF4,"1.16 fold enrichment (6-mer frequency, TF over GST control)"
same,binding signal,ELK4,"1.2 fold enrichment (6-mer frequency, TF over GST control)"
same,binding signal,ETV2,"1.14 fold enrichment (6-mer frequency, TF over GST control)"
same,binding signal,ELF3,"1.16 fold enrichment (6-mer frequency, TF over GST control)"
same,binding signal,CRX,"1.86 fold enrichment (6-mer frequency, TF over GST control)"
same,binding signal,ETV1,"1.17 fold enrichment (6-mer frequency, TF over GST control)"
